This is a sample that favours compounds with a hit; in the whole collection about 11% have one here.
PNC assembly inh: High Content Assay for Compounds that inhibit the Assembly of the Perinucleolar Compartment; PC3M PTB-GFP, PNC prevalence imaging, 16 h; active compounds read low; activity change (PNC), negative = inhibition, % at 10 µM; actives 3.1% (n = 140,000);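 active = readout at or below -70, meaning at least 70% loss of cells showing the perinucleolar compartment, a nuclear body marking cancer cells; inconclusive = readout between -30 and a set limit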;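 note: plate controls were DMSO wells for no effect and camptothecin positive control wells for full effect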
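Read-out is percentage of cells bearing a perinucleolar compartment, from automated 20x imaging of fixed, Hoechst-stained PC3M PTB-GFP cells. Cells were seeded 4 h, then exposed 16 h to compound (23 nl of library stock) in duplicate plates.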
ALDH1A1 inh: qHTS Assay for Inhibitors of Aldehyde Dehydrogenase 1 (ALDH1A1) | Aldehyde dehydrogenase 1A1 (Homo sapiens), P00352 | Purified ALDH1A1, NADH fluorescence, propionaldehyde substrate | Potency, µM (top dose mostly 75.3 µM), for inactives: at the top dose activity, negative = inhibition, actives largely listed as inhibitors | AID 1030, 2008 | actives 7.3% (n = 220,000);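 note: potency is the fitted concentration of half-maximal effect; plate controls were no enzyme wells and a reference inhibitor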
HPGD block: qHTS Assay for Inhibitors of HPGD (15-Hydroxyprostaglandin Dehydrogenase); 15-hydroxyprostaglandin dehydrogenase [NAD(+)] (Homo sapiens), P15428; purified HPGD, NADH fluorescence kinetic, PGE2 substrate; Potency, µM, for the others: at the top dose activity change, negative = inhibition, actives largely listed as inhibitors; actives 4.3% (n = 150,000); AID 894, 2007; note: potency is the fitted concentration of half-maximal effect
Target sequence (P15428 whole entry, looked up): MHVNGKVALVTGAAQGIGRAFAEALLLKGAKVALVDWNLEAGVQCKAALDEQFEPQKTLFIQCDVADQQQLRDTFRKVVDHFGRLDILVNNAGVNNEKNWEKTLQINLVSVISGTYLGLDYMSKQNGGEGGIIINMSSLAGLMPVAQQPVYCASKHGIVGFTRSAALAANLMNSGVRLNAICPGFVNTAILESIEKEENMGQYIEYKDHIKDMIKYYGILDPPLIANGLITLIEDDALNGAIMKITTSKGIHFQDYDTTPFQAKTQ
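NADH formation kinetics: reaction with 30 uM PGE2 and 1 mM NAD+ (final), 20 nM enzyme, Tris-HCl pH 8 with Tween 20, after 15 min compound preincubation at room temperature. Fluorescence change, last versus first of five reads.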
* marks the source's active call; other numbers are inactive results; ? = inconclusive; · = no result given; [ ] = remark or other dose. Unless noted, calls come from the whole dose curve; as a rule, active = well fitted inhibition curve with a large enough effect (not every such curve was filed as active); inconclusive = small, poorly fitted or top-dose-only effect, or another doubt; inactive = no such curve, though single readings can be large or run the other way. Unless noted, % is set by controls: 0 for no effect and ±100 for the full control effect.

SMILES	PNC assembly inh	ALDH1A1 inh	HPGD block
CC(C)(C)c1ccc(OCCCC(=O)N2CCOCC2)cc1	·	-6%	·
O=C(O)CCSc1nnc(SCC(=O)NCC(F)(F)F)s1	15	-2%	-1%
Cc1[nH]c2ccccc2c1NC(=O)CN1CCN(Cc2ccc3c(c2)OCO3)CC1	16	0%	-3%
Cn1ncc(Br)c1C(=O)OCC(=O)Nc1nc(-c2ccccc2)cs1	?	4%	-18%
CCOC(=O)c1c(NS(C)(=O)=O)sc2c1CCC(C)C2 (stereo unspecified)	3	?	-7%
CC(=O)N(C)c1ccc(C(O)(C(F)(F)F)C(F)(F)F)cc1	·	1%	·
O=[N+]([O-])c1ccc(Sc2nnnn2-c2ccccc2)nc1	·	22µM*	·
COc1ccc(C2CC(c3cccs3)=NN2C(=O)CSC2=NN3CCCC(=O)N=C3S2)cc1 (stereo unspecified)	32	?	-14%
Fc1ccccc1NC(=S)NNc1ncc(C(F)(F)F)cc1Cl	-16	2.2µM*	-25%
CSc1nc2nc3c(cc2c(=O)n1-c1ccccc1)COC(C)(C)C3	·	14µM*	·
O=C(C1=COCCO1)N1CCN(S(=O)(=O)c2cccc(Cl)c2Cl)CC1	-6	-3%	-11%
CCOCC(=O)Nc1cc(C(=O)Nc2cc(C)cc(C)c2)ccc1Cl	·	-36%	·
Oc1ccc(Br)cc1-c1cc(-c2ccccc2F)[nH]n1	18	2%	4.5µM*
CCOC(=O)C1=C(C)N=C2SC(C)C(=O)N2C1c1cccc(F)c1 (stereo unspecified)	37	-13%	-4%
Cc1cc2cc(CNS(=O)(=O)c3ccc4ccccc4c3)ccc2n1C	-102*	14µM*	-16%
O=C(N/N=C/c1ccco1)C1COc2ccccc2O1 (stereo unspecified)	28	5%	-15%
Cc1ccc(N/C(=N/S(=O)(=O)c2cccs2)c2ccccc2)c(C)c1	·	4%	·
COCC(=O)c1[nH]c2ccccc2c1C	-13	7.9µM*	-13%
Cc1cccc(CNC(=O)CCc2nnc(C3CCCCC3)o2)c1	·	1%	·
FCCCOc1ccc(/C=N/OCc2ccc(Cl)cc2)cc1	51	4%	-7%
Cc1[nH]nc2c1C(c1ccccc1)C1=C(CC(C)(C)CC1=O)N2 (stereo unspecified)	-19	-2%	·
COc1ccc(CC(=O)N2CC(=O)N(CCc3ccccc3)C(=O)C2)cc1	-28	10µM*	-16%
Cc1csc(SCC(=O)Nc2cc(S(=O)(=O)N3CCCC3)ccc2Cl)n1	?	1.3µM*	0%
Cc1nnc(Sc2cc(C(=O)NCc3ccco3)c3ccccc3n2)s1	-11	?	2.2µM*
Cc1[nH]c2ccccc2c1Cc1nnc(SCc2ccccc2)o1	4	-2%	-21%
SMILES	PNC assembly inh	ALDH1A1 inh	HPGD block
COc1cc(SC)ccc1C(=O)N1CCN(Cc2ccccc2)CC1	·	1%	·
CCCCN(CC)C(=O)c1ccc(Cl)c(Cl)c1	22	5%	-25%
COc1cc(C(=O)Nc2ccc3c(c2)N(C(=O)CCN(C)C)c2ccccc2CC3)cc(OC)c1OC	·	1%	·
COc1ccc(C(C)=O)cc1CSCCC#N	-2	-2%	-3%
CC1=C(C(=O)OC(C)C)C(c2cccc([N+](=O)[O-])c2)n2c(cc(=O)[nH]c2=S)N1 (stereo unspecified)	?	8%	28µM*
O=C(CC(=O)c1ccccc1)c1ccccc1	·	-2%	?
NC(=O)c1ccc(-n2nnnc2SCc2ccc(F)cc2)cc1	-26	-6%	-14%
CCn1c(=S)[nH]c2ccccc21	?	?	-2%
CCN=C1SC(CC(=O)NCCc2ccc(OC)c(OC)c2)C(=O)N1CC (stereo unspecified)	10	20µM*	-4%
O=C(Cc1ccccc1F)NCC(c1ccco1)N1CCCCC1 (stereo unspecified)	·	-1%	·
Cn1c(NNC(=O)C2CCCCC2)cc(=O)n(C)c1=O	·	3%	·
Cc1ccccc1-c1nccc(Nc2ccc(F)cc2)n1	·	17%	·
O=C(c1ccc(Cl)cc1)c1coc2ccc(O)cc12	6	9%	-12%
O=C(COc1ccccc1[N+](=O)[O-])N/N=C/c1ccccn1	69	?	-12%
O=C(CCc1ccccc1)Nc1ccc(N2CCCCC2)cc1	-14	1%	-3%
Cc1cc(C)cc(-n2c(C)nc3cc(C(=O)O)ccc32)c1	·	-4%	·
COc1ccc(CN(C)C2CCCCC2)c(C)c1C	-30	?	-4%
Clc1ccc(Cc2noc(-c3cccs3)n2)cc1	-5	-2%	-22%
COc1ccc(-c2cc(=O)oc3cc(OCC(=O)c4cccc([N+](=O)[O-])c4)ccc23)cc1	?	-1%	2.8µM*
O=C(c1ccccc1)c1ccc2nc(-c3ccc(NC(=O)c4ccccc4Br)cc3)[nH]c2c1	48	?	-4%
CC(=O)N/C(=C\c1cccc([N+](=O)[O-])c1)C(=O)NC1CCCCC1	217	0%	-10%
COc1ccc(-c2ccc(/C=N/N3C(=O)C4C5C=CC(C6CC56)C4C3=O)o2)c([N+](=O)[O-])c1 (stereo unspecified)	74	10µM*	25µM*
CN(CC1COc2ccccc2O1)C(=O)c1ccc(N(C)C)cc1 (stereo unspecified)	·	5.6µM*	·
CCOC(=O)C1(CCCc2ccccc2)CCN(C(=O)CCOC)CC1	·	0.45µM*	·
Cc1nn(C)c(C)c1S(=O)(=O)NC1CCCc2ccccc21 (stereo unspecified)	-7	4%	-8%
SMILES	PNC assembly inh	ALDH1A1 inh	HPGD block
Cc1noc(NS(=O)(=O)c2ccc(NC(=O)CSc3nc4ccccc4[nH]3)cc2)c1C	63	?	-19%
COC(=O)[C@@]1(Cc2ccc(OC)cc2)[C@H]2c3cc(C(=O)N(C)C)n(Cc4ccc(C)o4)c3C[C@H]2CN1C(=O)c1ccccc1	·	?	25µM*
CC(C)=CCC[C@](C)(O[C@@H]1O[C@H](CO)[C@@H](O)[C@H](O)[C@H]1O)[C@H]1CC[C@]2(C)[C@@H]1[C@H](O)C[C@@H]1[C@@]3(C)CC[C@H](O[C@@H]4O[C@H](CO)[C@@H](O)[C@H](O)[C@H]4O[C@@H]4O[C@H](CO)[C@@H](O)[C@H](O)[C@H]4O)C(C)(C)[C@@H]3[C@@H](O)C[C@]12C	·	6%	-5%
COc1ccc(N(CC(=O)NC2CCCCC2)C(=O)CNC(=O)c2ccco2)cc1OC	-100*	2%	-18%
CCN(CC)c1ccc(/C=N/NC(=O)c2cccc(S(=O)(=O)Nc3ccccc3OC)c2)cc1	·	10µM*	·
Cc1cccc(-c2cc3c(nn2)-c2ccccc2C3=O)c1	12	?	-13%
O=C(NCCc1ccc(F)cc1)c1cc(-c2ccncc2)nc2ccccc12	·	-11%	·
CN(C)C(=C(C#N)C#N)N1CCN(c2ccc(Cl)c(Cl)c2)CC1	49	9%	-2%
COc1cc2c(cc1OC)-c1cc(N3CCCc4ccccc43)nc(=O)n1CC2	-11	11µM*	-23%
